# According to PubChem BioAssay:
# System: XIP peptide (Xip251-270)
# Test: small-molecule binders of XIP peptide, primary screen, biochemical, small-molecule microarray, fluorescence 635/667 nm, 0.5 µg/mL protein (AID 1183)
# Conditions: small-molecule microarray binding, fluorescence 635 nm; higher = more signal
row,Compound,composite z-score
1,COc1ccc(O[C@H]2C=C[C@@H](c3ccccc3)O[C@@H]2CON=C(C)CCC(=O)OC[C@H]2O[C@H](c3ccccc3)C=C[C@@H]2Oc2ccc(OC)cc2)cc1,-0.0127
2,CO[C@@H]1COC(=O)CC=C[C@H](C)[C@H](OC)COC(=O)[C@H](C)NC(=O)CC=C[C@H]1C,0.82
3,CC(=O)OC[C@H]1O[C@@H](ON=C(C)CCN2CCCc3nc(C)c(C)cc32)[C@H](OC(C)=O)[C@@H](OC(C)=O)[C@@H]1OC(C)=O,0.667
4,Cc1ccc(S(=O)(=O)OC[C@H]2CN3[C@H](c4ccc(Br)cc4)[C@@H](C)CC[C@H]3C(=O)O2)cc1,0.564
5,CON=C[C@@H](NS(=O)(=O)c1ccc(C)cc1)[C@H](C)C=CCC(=O)OC,0.332
6,CCOC(=O)C1=NO[C@@]2(C=C(Br)C3(OCCCO3)[C@H]3O[C@H]32)C1,0.512
7,O=C(NN=C1C[C@@H](O)[C@@H](O)[C@@H]2[C@@H]3C(=O)N(Cc4ccccc4)C(=O)[C@@H]3CC[C@@H]12)OCc1ccccc1,-0.36
8,CO[C@@H]1COC(=O)CC=C[C@@H](C)[C@H](OC)COC(=O)[C@@H](C)COC(=O)CC=C[C@H]1C,-0.497
9,O=C(NN=C1C[C@@H](O)[C@@H](O)[C@@H]2[C@@H]3C(=O)N(C4CCCCC4)C(=O)[C@@H]3CC[C@H]12)OCc1ccccc1,0.109
10,O=c1n(Cc2cc3c(cc2Cl)OCO3)c(=O)n2n1CC[C@@H]1C(=NOC[C@@H](O)COCc3ccco3)[C@H]3O[C@H]3[C@@H](O)[C@@H]12,0.108
11,O=C1C=C[C@@H](O)[C@@H]2[C@@H]3C(=O)N(c4ccc(F)cc4F)C(=O)[C@@H]3CC[C@@H]12,0.165
12,CCOC(=O)[C@H](CC(C)C)NC(=O)CCC1CC(OC(=O)NCc2cccc3ccccc23)CC2(CCCC(COC(=O)NCCCN3CCCC3=O)O2)O1 (stereo partly specified),0.524
13,COc1ccc(O[C@H]2C=C[C@@H](c3ccccc3)O[C@@H]2COC(=O)CCC(C)=NOC(C)CN2CCCc3nc(C)c(C)cc32)cc1 (stereo partly specified),0.552
14,O=C1CCCC=C1C(O)CCOC(c1ccccc1)(c1ccccc1)c1ccccc1 (stereo unspecified),-0.364
15,C[C@H]1CC[C@H]2C(=O)OC(CO)CN2[C@@H]1c1ccc(Br)cc1 (stereo partly specified),0.115
16,CCOC(=O)[C@H](Cc1ccccc1)NC(=O)CCC1CC(OC(=O)NCc2ccc3c(c2)OCO3)CC2(CCCC(COC(=O)NCCc3ccccc3OC)O2)O1 (stereo partly specified),0.798
17,O=C1CCCC=C1C(CCc1ccccc1)OC(=O)c1ccc(Br)cc1 (stereo unspecified),-0.198
18,COC(=O)CC=C[C@@H](C)[C@@H](C=NOC(C)CN1CCCc2nc(C)c(C)cc21)OC (stereo partly specified),0.274

row,Compound,composite z-score
1,CCOC(=O)[C@H](Cc1ccccc1)NC(=O)CCC1CC(OC(=O)NCc2ccc3c(c2)OCO3)CC2(CCCC(COC(=O)NCCC(C)C)O2)O1 (stereo partly specified),0.18
2,COc1ccc(COC(=O)NN=C2C[C@@H](O)[C@@H](O)[C@@H]3[C@@H]4C(=O)N(Cc5ccccc5)C(=O)[C@@H]4CC[C@H]23)cc1,-0.0564
3,CCOC(=O)[C@H](Cc1ccccc1)NC(=O)CCC1CC(OC(=O)NCc2cccc3ccccc23)CC2(CCCC(COC(=O)NCCC(C)C)O2)O1 (stereo partly specified),0.027
4,C=CC[C@@H]1C=C[C@H](ON=C(C)CCN2CCc3nc(-c4ccccc4)c(-c4ccccc4)cc3C2)[C@@H](CO)O1,0.58
5,CO[C@H]1COC(=O)[C@H](C)NC(=O)[C@@H](C)COC(=O)[C@H]2CCCN2C(=O)CC=C[C@H]1C,-0.143
6,CCOC(=O)[C@H](CC(C)C)NC(=O)CCC1CC(OC(=O)NCc2ccc3c(c2)OCO3)CC2(CCCC(COC(=O)NCC(c3ccccc3)c3ccccc3)O2)O1 (stereo partly specified),-0.0305
7,CC(CCN1CCCCc2nc(C)c(C)cc21)=NO[C@@H](C)c1cn([C@H](CO)Cc2ccccc2)nn1,0.521
8,CC(=O)OC[C@H]1OC(ON=CC[C@@H]2C=C[C@H](OC(C)=O)[C@@H](COC(C)=O)O2)[C@H](OC(C)=O)[C@@H](OC(C)=O)[C@@H]1OC(C)=O (stereo partly specified),0.0849
9,CCOC(=O)NN=C1C[C@@H](O)[C@@H](O)[C@@H]2[C@@H]3C(=O)N(Cc4ccccc4)C(=O)[C@@H]3CC[C@H]12,0.0213
10,CC(C)C[C@H](NC(=O)CCC1CC(OC(=O)NCc2cccc3ccccc23)CC2(CCCC(COC(=O)NCc3ccccc3)O2)O1)C(=O)NCC(c1ccccc1)c1ccccc1 (stereo partly specified),0.673
11,COc1ccc(O[C@H]2C=C[C@@H](c3ccccc3)O[C@@H]2CON=C(C)C)cc1,0.267
12,CON=C1[C@H]2CCn3c(=O)n(-c4ccccc4)c(=O)n3[C@H]2[C@H](O)[C@@H]2O[C@H]12,0.491
13,CC(CCN1CCc2nc(-c3ccccc3)c(-c3ccccc3)cc2C1)=NOC[C@@H](O)[C@H]1O[C@@H]2OC(C)(C)O[C@@H]2[C@H]1O,0.528
14,CC(CCN1CCCc2nc(C)c(C)cc21)=NO[C@@H](C)c1cc(-c2c(C)cc(C)cc2C)no1,0.567
15,CCCNC(=O)OC[C@H]1O[C@H](CCON=C(C)CCN2CCCc3nc(C)c(C)cc32)C=C[C@@H]1Oc1ccc(OC)cc1,0.527
16,CCOC(=O)[C@H](CC(C)C)NC(=O)CCC1CC(OC(=O)NCc2cccc3ccccc23)CC2(CCCC(COC(=O)NCc3cccc(C(F)(F)F)c3)O2)O1 (stereo partly specified),-0.298
17,O=C1CCCC(C2=CCCCC2=O)C1 (stereo unspecified),0.0997
18,CCc1cc2c(nc1CC)CCN(CCC(C)=NO[C@@H](C)c1cn([C@H](CO)Cc3ccccc3)nn1)C2,0.704
